According to PubChem BioAssay (NCATS):
Results filed as inconclusive are left out. The source made the active and inactive calls. Calls come from the whole dose curve; as a rule, active = well fitted curve in the direction sought with a large enough effect; inconclusive = small, poorly fitted or top-dose-only effect, or another doubt; inactive = no such curve, though single readings can be large; an effect the other way counts as inactive or inconclusive.

How the values were obtained:
[1] = target: Cellular tumor antigen p53 (Homo sapiens) (UniProt P04637); test: Primary qHTS for small molecule compounds that upregulate eGFP-tagged delta133p53alpha (in N-terminal) cells. (AID 2060322); conditions: NCI-H358 eGFP-delta133p53alpha fluorescence, 24 h; activation: hits give high values;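 note: series mostly up to about 56 µM; 0% = DMSO vehicle and 100% = reference activator; nearly all actives have a fitted effect of over 75% in size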
Outline: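 NCI-H358 cells pre-induced 24 h with 10 ng/ml doxycycline to express N-terminal eGFP-delta133p53alpha, then dosed 24 h at 37C without doxycycline; fixed, Hoechst-stained, GFP intensity by laser scanning cytometry, normalized to DMSO (0%) and 57.5 uM 5-azacytidine (100%).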

[2] = target: Aldehyde dehydrogenase, mitochondrial (Homo sapiens) (UniProt P05091); test: qHTS for Inhibitors of the Aldehyde Dehydrogenase Family (ALDH2) Primary screen (AID 2061308);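 note: plate controls were vehicle for no effect and reference inhibitor for full effect; nearly all actives have a fitted effect of over 55% in size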
[3] = target: Retinaldehyde dehydrogenase 3 (Homo sapiens) (UniProt P47895); test: qHTS for Inhibitors of the Aldehyde Dehydrogenase Family (ALDH1A3) Primary screen (AID 2061315);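 note: plate controls were DMSO vehicle for no effect and reference inhibitor for full effect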

Sequence of Cellular tumor antigen p53 (Homo sapiens) (P04637 whole entry, looked up): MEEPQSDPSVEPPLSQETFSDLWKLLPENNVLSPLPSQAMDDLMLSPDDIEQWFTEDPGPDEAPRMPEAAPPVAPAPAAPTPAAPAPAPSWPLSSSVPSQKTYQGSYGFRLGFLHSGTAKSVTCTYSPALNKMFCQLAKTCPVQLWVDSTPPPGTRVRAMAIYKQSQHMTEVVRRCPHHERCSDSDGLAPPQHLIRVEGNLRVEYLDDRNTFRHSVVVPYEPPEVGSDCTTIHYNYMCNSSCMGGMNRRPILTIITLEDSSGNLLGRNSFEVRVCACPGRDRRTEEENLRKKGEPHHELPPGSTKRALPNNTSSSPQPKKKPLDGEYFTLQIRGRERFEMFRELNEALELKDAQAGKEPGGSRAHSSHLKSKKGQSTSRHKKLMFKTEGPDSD

COc1ccc(-n2[nH]c3c(cnc4ccccc43)c2=O)cc1
inactive: activation [1] -9.55% | Potency [2] | Potency [3]

COc1ccc(/C=C/C(=O)O[C@H]2[C@@H]3C=CO[C@@H](O[C@@H]4O[C@H](CO)[C@@H](O)[C@H](O)[C@H]4O)[C@@H]3[C@@]3(CO)O[C@@H]23)cc1O
inactive: activation [1] -2.29% | Potency [2] | Potency [3]

CC(=O)c1cc2c(cc1O)OC(C)(C)C=C2
inactive: activation [1] 14.3% | Potency [2] | Potency [3]
